# Reference: ChEMBL document CHEMBL4513216, “Probing the Open Global Health Chemical Diversity Library for Multistage-Active Starting Points for Next-Generation Antimalarials” (ACS Infect Dis, 2020)
# About 8,600 (12%) of roughly 69,000 compounds showed an effect of 50% or more. The list comes from a sample in which strong results are over-represented; it also holds similar structures and randomly drawn compounds.
# Test system: Plasmodium berghei
# Assay: Screen against P. berghei liver stage (PbLuc), transformed with Luciferase, at 10uM
# Format: functional, HepG2
# Settings: tested at 10 uM
row,SMILES,INHIBITION
1,Cn1nc(COc2cccnc2)c2c1CCN(c1ncccn1)C2,53%
2,O=C(c1ccc(C2CCNC2)cc1)N1CCC(N2CCC(O)CC2)CC1 (stereo unspecified),-8%
3,Cc1nc(CN2CCO[C@H]3[C@@H](OCc4cccnc4)CC[C@@H]32)cs1,14.6%
4,CN1C(=O)c2cccc(NC(=O)c3ccc4c(c3)OCCO4)c2C1=O,8.46%
5,CS(=O)(=O)N1CCC2(CCN(C(=O)c3cccs3)CC2)CC1,32.1%
6,CC(C)COCc1cncc2c1CCN(Cc1cnn(C)c1)C2,71.8%
7,O=C(C1CCOC1)N1CCC2(CC1)COCCN(Cc1ccncc1)C2 (stereo unspecified),1.94%
8,CCC(=O)N1CCc2nc(N3CCOCC3)nc(N(C)C)c2CC1,45.2%
9,CCn1nc(C)c2c1cnn2CCNS(=O)(=O)CC,30%
10,COc1ccc(F)c(-c2ccnc(N)c2)c1,1.95%
11,CN1CC(=O)N(c2cccc(F)c2)CC12CCN(Cc1ccncc1)C2 (stereo unspecified),-17.1%
12,Cc1cccnc1CC(C)Nc1ncc(C)c(N(C)C)n1 (stereo unspecified),27.9%
13,Cc1cc(S(C)(=O)=O)c(C)c(S(=O)(=O)N2CCCCCC2)c1,36.4%
14,COCC1CN(C(=O)CNC(C)=O)Cc2ncnn2C1 (stereo unspecified),6.8%
15,CCOC(=O)CC(C)NC(=O)c1cn(Cc2ccccc2F)nn1 (stereo unspecified),-44.2%
16,Cc1cc2nc(CN(C)c3ccc(Cl)cc3)cc(=O)n2o1,56%

row,SMILES,INHIBITION
1,CC(CNCc1ccc(Cl)c(Cl)c1)Oc1ccccn1 (stereo unspecified),-41.8%
2,CN(CCOc1cccc(F)c1)Cc1nc2c(cnn2C)c(=O)[nH]1,55.2%
3,CCn1cnnc1CNC(=O)NCC(C(C)C)N1CCOCC1 (stereo unspecified),56.8%
4,Cn1cc(CN2CCCC23CCN(c2nc4ccccc4s2)CC3)cn1,47%
5,CC(C)(NCCCOc1ccc(C#N)cc1)c1nccs1,53.8%
6,COc1ccc(CCC(=O)N(C)Cc2c(C)nn(C)c2C)cc1,40.9%
7,CCC1=NC(SCC(=O)c2ccc(C)cc2)c2cc(CC)sc2N1 (stereo unspecified),39.1%
8,CCC(=O)N1CCC(n2cc(C(C)(C)O)nn2)CC1,42.1%
9,CN(C)C1CCCN(C(=O)c2cccc(-c3ncc[nH]3)c2)CC1 (stereo unspecified),12.8%
10,CC(C)N1CCOC(CC(=O)N2CCCN(Cc3cccs3)CC2)C1 (stereo unspecified),28.5%
11,O=C(CN1CCCC1Cn1cncn1)NCCOc1ccccc1 (stereo unspecified),36.1%
12,Cn1c(C(F)(F)F)nn(CCNC(=O)Nc2ccccc2Cl)c1=O,21%
13,CCOC(C)c1noc(CN2CCN(c3ccncc3)CC2)n1 (stereo unspecified),81%
14,O=C(Nc1nc2c(s1)CN(S(=O)(=O)C1CC1)CC2)c1c(F)cccc1F,-45.9%
15,COc1ccc2c(c1)OC1(CCN(Cc3ccccc3C)CC1)CC2=O,5.56%
